aDG glyco act = increases alpha dystroglycan glycosylation; 0.22% of 360,000 active; Pro5-aDG cells, alpha-DG glycosylation AlphaScreen (IIH6); 0% Pro5, 100% B10-LARGE cell signal; AID 624168; activation, % at 10 µM;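 active means activation of at least 8% versus controls, or a plate z-score of at least 8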;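 further: Pro5 are CHO cells carrying HIG-tagged alpha-DG that lacks glycosylation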
H9c2 protect = modulators protecting cardiomyocytes from myocardial damage; protection from H2O2 cell death, % at 20 µM; AID 588492; H9c2 cardiomyocytes, H2O2 injury protection, ATPLite, 2 h; 0.63% of 360,000 active;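 active means compounds giving at least 50% protection of heart cells from peroxide-induced death in the single-dose screen, raw or plate-pattern-corrected value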;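 further: 0% = DMSO wells with peroxide and 100% = DMSO wells without peroxide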
Mot1-301 SUMO = SUMOylation pathway inhibition by Mot1-301 growth rescue; 1% of 320,000 active; growth rescue, % at 18.8 µM; S. cerevisiae Mot1-301 growth rescue, ATP luminescence, 38.5C; percent above DMSO median, 100 means doubled;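 active means every valid replicate shows activation above 250% relative to neutral control wells; inactive means the rest, any valid replicate at or below 250%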;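 further: OY570 slx delta 5 strain wells were the positive control but not used for scaling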
Yeast superoxide = lowers age-related superoxide in aged yeast cells | superoxide response (% of plate mean), % at 10 µM | AID 2690 | 0.18% of 330,000 active | S. cerevisiae aged cells, superoxide DHE fluorescence; stronger effect = lower value;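 active means superoxide response under a set limit, about three screen SD below normal, cut at about 65% in these data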;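 further: yeast aged for seven days with compound at 30 °C before DHE staining; 100% = average MFI of all compound-treated wells on the plate with controls excluded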
FAS-TE inh = FAS thioesterase (human) inhibition. P49327. 0.67% of 360,000 active. recombinant FAS-TE, OMFH fluorogenic substrate, fluorescence endpoint. AID 602261. inhibition, % at 15 µM;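 active means compounds whose normalised, plate-corrected inhibition of enzyme fluorescence in the single-dose primary screen is 50% or more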;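 further: 0% = DMSO with enzyme and 100% = substrate without enzyme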
MPTP block = permeability transition pore inhibition; isolated mouse mitochondria, Ca2+ swelling absorbance, 30 min; AID 602449; inhibition, % at 10 µM; 1.4% of 360,000 active;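 active means inhibition of 50% or more, scaled per plate between neutral and stimulator controls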;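 further: 0% = DMSO wells given calcium and 100% = 1 mM EGTA wells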
MPTP counter = Rhodamine 123 counter-screen of mitochondrial pore hits. inhibition, % at 10 µM. 78% of 5,000 active. isolated mitochondria, membrane potential, Rhodamine 123 fluorescence. shares compounds with MPTP block; in the data active means inhibition above about 22%;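 further: 0% = DMSO vehicle and 100% = positive control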
MPTP abs DR = MPTP inhibition, dose response swelling confirmation; shares compounds with MPTP block; isolated mitochondria swelling, absorbance; IC50, µM; 58% of 780 active; in the data active means IC50 below about 20 µM
MPTP counter DR = MPTP inhibitor counter-screen activity, dose response | shares compounds with MPTP block | isolated mitochondria counterscreen, fluorescence read-out | IC50, µM | 49% of 780 active; in the data active means IC50 below about 80 µM
An asterisk follows results filed as active; . = no result given. An excerpt weighted towards active compounds, which were near 3.8% of everything screened.

SMILES	aDG glyco act	H9c2 protect	Mot1-301 SUMO	Yeast superoxide	FAS-TE inh	MPTP block	MPTP counter	others
CCCCCCOc1ccc(NC(=O)CC2C(=O)N(CC)C(=S)N2Cc2ccco2)cc1 (stereo not given)	0.9	-15.1	3.3	85.6	29.2	8.8	.
CCN1C(=O)N(S(=O)(=O)C(F)(F)F)[C@@H](c2ccccc2)C(C(=O)OC)=C1C	0.1	0.7	-4.7	94.3	12.0	-0.9	.
O=C(Nc1cccnc1)Nc1cccc([N+](=O)[O-])c1	-0.1	-2.0	7.4	91.6	4.2	62.1*	88.5*
COc1c(Br)cc([N+](=O)[O-])c(OC)c1C(=O)NC(=O)Nc1cc(Cl)cc(Cl)c1	-0.2	-17.0	-7.6	117.2	-1.3	83.4*	85.4*
CCC(=O)c1ccc(OCC(=O)OCC(=O)N(CCC#N)c2ccc3c(c2)OCCO3)cc1	0.2	-8.6	-20.1	92.0	6.3	-1.4	.
CC(C)(C)NC(=O)C(OC(=O)c1ccco1)c1ccc(Cl)cc1 (stereo not given)	0.1	4.4	14.0	110.5	-2.1	2.0	.
Cc1sc(NC(=O)/C=C/c2ccco2)c(C(=O)OC(C)C)c1C	-0.2	-11.8	4.9	109.3	8.6	52.2*	0.8	MPTP abs DR=>100;MPTP counter DR=>80
CSc1ccc2c(c1)N(CCC1CCCCN1C)c1ccccc1S2 (stereo not given)	0.3	-15.7	-3.4	90.8	4.5	85.4*	-22.1	MPTP abs DR=4.79*;MPTP counter DR=56*
CCn1c(=O)c([N+](=O)[O-])c(N2CCSCC2)c2ccccc21	-0.2	-10.4	40.6	84.6	15.2	4.9	.
CSc1cccc(NC(=O)/C=C/c2ccco2)c1	-0.2	8.5	-1.7	84.0	4.1	-0.3	.
COc1ccc(C(=O)CSc2[nH]c(=O)cc(C(F)(F)F)c2C#N)cc1	0.0	-3.3	14.7	128.4	9.7	85.3*	75.5*
O=C(Nc1nnc([C@H]2C[C@H](O)[C@@H](CO)O2)s1)Nc1ccccc1F	-0.1	-1.3	.	.	-9.9	-1.1	.
CN(C)CCCN(C(=O)c1ccc(S(=O)(=O)N2CCCCCC2)cc1)c1nc2c(F)cc(F)cc2s1	0.5	-12.7	-0.9	102.4	17.7	88.1*	-11.6	MPTP abs DR=4.26*;MPTP counter DR=>80
CC(C)=CCc1c(O)cc2oc3c(CC=C(C)C)c(O)c(O)c(CC=C(C)C)c3c(=O)c2c1O	-0.1	-15.0	14.2	91.2	14.3	92.3*	7.3
O=CN/N=C/c1c(O)ccc2ccccc12	0.3	30.3	13.8	136.3	-5.2	0.7	.
C[C@H]1CN([C@@H](C)CO)C(=O)c2cc(Br)cnc2O[C@H]1CN(C)C(=O)C1CC1	-0.2	-0.8	.	.	-7.4	-0.3	.
Cc1ccc2c(c1)[C@H]1[C@H](CO2)[C@H](c2ccccc2)[C@]2(C)C(=O)NCC(=O)N12	0.2	1.5	18.3	84.4	-10.7	-1.7	.
O=C(Nc1ccc(Cl)c([N+](=O)[O-])c1)ONC1=NCCCCC1	0.5	-16.2	-14.7	113.1	4.0	81.5*	90.8*
CC(C)COc1ccc(CNC(=S)NCc2ccccc2)cc1	0.3	-21.6	-1.0	101.9	16.0	53.3*	81.5*
COCCCN(C(=S)Nc1cc(Cl)cc(Cl)c1)C(C)c1ccccn1 (stereo not given)	0.2	-8.1	-8.9	93.5	8.9	90.6*	86.7*
O=C(O)C1OCC2(CO1)COC(C(=O)O)OC2 (stereo not given)	0.0	1.0	.	.	-9.7	-0.7	.
CCCCCN=C(N)N/N=C/c1c[nH]c2ccc(OC)cc12	-0.3	-42.6	-30.4	112.6	-8.9	85.1*	23.2*
COc1cc(C(=O)NCCOc2cc(C)ccc2C(C)C)cc(OC)c1OC	1.4	-18.3	5.7	99.3	6.9	57.0*	64.3*
O=C(NC(Nc1nc2ccc([N+](=O)[O-])cc2s1)(C(F)(F)F)C(F)(F)F)c1ccccc1Cl	-1.0	-15.4	2.3	90.3	22.9	92.5*	91.7*
CN(CC1CCN(CCc2cccc(C(F)(F)F)c2)CC1)C(=O)c1ccc(F)cc1F	0.0	3.9	38.5	83.6	-5.6	1.3	.
SMILES	aDG glyco act	H9c2 protect	Mot1-301 SUMO	Yeast superoxide	FAS-TE inh	MPTP block	MPTP counter	others
O=C(Nc1cccc(C(F)(F)F)c1)NC1CCCCC1	1.3	-15.1	142.2	110.1	10.6	92.7*	119.2*
Cc1ccc(C(C)C)c(OCC(O)CN2CCc3ccccc3C2)c1 (stereo not given)	0.4	-21.7	-3.0	95.1	7.9	98.4*	91.5*
Fc1ccc2nc(Nc3nc4c(F)cc(F)cc4s3)sc2c1	0.2	-15.6	-11.5	103.9	-0.4	97.0*	71.2*
CC1CCCCC1NC(=S)Nc1ccc(SC(F)F)cc1 (stereo not given)	3.1	-30.8	1.7	106.1	21.3	66.4*	91.0*
O=[N+]([O-])c1ccc(N/N=C/c2ccccc2)c(F)c1	-0.2	-12.0	201.0	107.7	26.0	82.6*	79.9*
CCOC(=O)[C@@H]1[C@H]2COc3ccccc3[C@H]2N2C(=O)N(c3ccc(C(F)(F)F)cc3)C(=O)[C@]12C	0.4	-18.7	-19.2	112.2	41.4	95.0*	118.4*
CC1(C)OC(=O)C2=C(C[C@@H](CCc3ccccc3)O[C@@H]2c2ccc(Cl)cc2)O1	0.3	.	.	.	24.4	0.8	.
Cc1cc(NC(=O)c2cc3cccc([N+](=O)[O-])c3[nH]2)ccc1F	0.0	-22.2	-10.0	97.6	29.4	82.7*	69.0*
CCN(Cc1ccccc1)S(=O)(=O)c1ccc(C(=O)N(CCCN(C)C)c2nc3c(C)c(C)ccc3s2)cc1	0.9	-19.1	190.6	101.9	22.8	81.9*	-15.4
COC(=O)c1ccc(-c2n[nH]c(=O)c3ccccc23)cc1	-0.1	1.2	103.5	94.5	-2.4	1.7	.
COc1cccc(CCN2CCC(CNS(=O)(=O)c3cc(-c4cc(C)no4)ccc3C)CC2)c1	5.0	-6.0	6.1	85.5	0.6	78.8*	8.6	MPTP abs DR=6.79*;MPTP counter DR=23.7*
CCN(CC(=O)NCc1cccs1)S(=O)(=O)c1cc(NC(C)=O)ccc1OC	1.3	4.9	-9.7	102.2	-6.3	0.5	.
CC(C)(C)OC(=O)NCc1ccc(NC(=O)c2nc[nH]c2C(=O)NCCN(CCNC(=O)c2[nH]cnc2C(=O)Nc2ccc(CNC(=O)OC(C)(C)C)cc2)CCNC(=O)c2[nH]cnc2C(=O)Nc2ccc(CNC(=O)OC(C)(C)C)cc2)cc1	0.1	-0.3	-3.0	93.1	46.3	-0.2	.
Cc1[nH]c2ccccc2c1C(=O)C(=O)NCc1nnnn1-c1ccc(F)c(F)c1	-0.2	6.0	.	.	-4.7	-0.1	.
COc1ccc(NC(=O)COC(=O)CCNS(=O)(=O)c2ccccc2)cc1OC	-0.3	2.6	-10.0	94.4	-6.0	1.3	.
COc1cc(C(=O)N2CCN(CCCc3ccccc3)CC2)cc(OC)c1OC	0.1	1.3	-18.6	105.7	-4.1	2.0	.
CC(=O)Nc1ccc(NC(=O)CSc2nnc(-c3ccco3)o2)cc1	-0.2	-6.8	24.9	99.8	-2.3	-0.1	.
COc1ccc(NS(=O)(=O)c2ccc(N3CCOCC3)c(N)c2)cc1	4.2	-23.4	-0.2	107.2	-5.9	86.1*	96.0*
O=C(NNC(=O)c1cc(-c2ccccc2)nc2ccccc12)Nc1cccc(Cl)c1	-0.1	23.4	5.1	78.8	24.1	3.5	.

Bioassay records (PubChem)
